Here are results for 16 compounds from PubChem BioAssay.

Activity calls are given as the source filed them.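 How the source made its calls, unless noted: active means compound raises GLP1 secretion from the human gut endocrine cells, with no numeric limit stated; inactive means the rest.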

A short description of test [1]: Wnt pathway potentiators raising nuclear beta-catenin – imaging, WNT3A-conditioned medium, mouse C2C12, NPC library, primary screen (AID 1117326; in the data active means nuclear beta-catenin stimulation mostly above about 4.2%, no sharp cut-off; inactive means mostly below about 10%; further: reference of the scale not given here). The conditions noted are these: stronger effect = higher value.
Test [2] is described as follows: stimulators of insulin release from INS-1E, primary screen, cell-based, 5 mM glucose, NPC library (AID 1117329;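 active means compound raises insulin release from rat beta cells at 5 mM glucose, no numeric limit stated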; further: reference of the scale not given here). The conditions noted are these: rat INS-1E insulin secretion, at 10 µM, stronger effect = higher value.
A short description of test [3]: growth inhibition of GSK3B-pretreated HCT116 cells – cell-based, CellTiter-Glo, 0.2 to 20 µM (AID 1117336;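 active means compounds lowering colon cancer cell viability after pretreatment blocking the GSK3B kinase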). The conditions noted are these: HCT116 viability after GSK3B inhibitor, at 20 µM, stronger effect = higher value. In general terms: ATP-based viability assays read luminescence as a measure of living cells.
Test [4] can be described thus: inhibition of endothelial tube formation, primary screen, imaging, VEGF stimulated, CD31 staining, tube area, NPC library (AID 1117340;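 active means compound that reduces growth-factor-driven endothelial tube area in a mixed cell culture, no cutoff stated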). The conditions noted are these: VEGF-stimulated ADSC/ECFC co-culture, at 10 µM, stronger effect = higher value.
A short description of test [5]: GLP1 release stimulators, primary, NCI-H716, NPC library (AID 1117341). Further: reference of the scale not given here. The conditions noted are these: NCI-H716 cells, at 10 µM, stronger effect = higher value.
Test [6] can be described thus: HCT116 colon cancer cell growth inhibition, primary screen, CellTiter-Glo luminescence, NPC library (AID 1117342;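 active means compounds that lower survival of HCT116 colon cancer cells in the luminescence readout, no numeric limit stated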). The conditions noted are these: at 20 µM (top of the series).
Test [7] in a line: reduced SW480 viability measured with CellTiter-Glo, NPC library, primary (AID 1117343;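 active means compounds that lower viability of the colon cancer cells in the luminescence readout, with no numeric limit stated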). The conditions noted are these: CellTiter-Glo luminescence; at 20 µM (top of the series).
Test [8] is described as follows: NPC library primary testing for decreased DLD-1 cell viability via CellTiter-Glo (AID 1117346;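 active means compounds that lower survival of DLD-1 colon cancer cells in the luminescence readout, no cutoff given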). The conditions noted are these: DLD-1 viability, CellTiter-Glo luminescence; at 20 µM (top of the series).

Take `C=C(C)C(=O)OCC(O)CO` (centres undefined): the nuclear beta-catenin stimulation in test [1] (at 10 µM) was 7.5% (inactive); in test [1] (stimulation, at 2 µM) it was 28.1%. Further, the insulin secretion stimulation in test [2] was 2.7% (inactive). Besides, the viability decrease in test [3] was 3% (inactive). For the same compound, the tube area decrease in test [4] was -13.7% (inactive). Moreover, the GLP1 secretion stimulation in test [5] was -1.4% (inactive). The inhibition of viability in test [6] is 1.9% (inactive). Also, the figures for the viability decrease (inhibition) in test [7] and in test [8] were -10.3% (inactive) and 20.3% (inactive), respectively.
For the compound `C/C(=C1\CCOC(=O)S1)N(C=O)Cc1cnc(C)nc1N`, the nuclear beta-catenin stimulation is -0.3% (inactive) in test [1] (at 10 µM) and 0.1% in test [1] (stimulation, at 2 µM). Besides, the insulin secretion stimulation in test [2] was 4.7% (inactive). Besides, in test [3], the viability decrease was -6.1% (inactive). Further, the tube area decrease in test [4] is -16.6% (inactive). Also, the GLP1 secretion stimulation in test [5] was 8.1% (inactive). For the same compound, in test [6], the inhibition of viability is 19.8% (inactive). In addition, the viability decrease (inhibition) in test [7] was 3.7% (inactive); in test [8], 1.5% (inactive).
`Oc1cccc(O)c1O`: the nuclear beta-catenin stimulation is 5% (inactive) in test [1] (at 10 µM) and 2.5% in test [1] (stimulation, at 2 µM). For the same compound, in test [2], the insulin secretion stimulation is 2.5% (inactive). Also, the viability decrease in test [3] is 68.9% (active). For the same compound, the tube area decrease in test [4] is 24.9% (inactive). In test [5], the GLP1 secretion stimulation was -1% (inactive). For the same compound, in test [6], the inhibition of viability is 45.7% (inactive). Moreover, the results for the viability decrease (inhibition) in test [7] and in test [8] were 101% (active) and 17.2% (inactive), respectively.
`CC(C)=CCC/C(C)=C/CC/C(C)=C/CCC(=O)OC/C=C(\C)CCC=C(C)C`: the nuclear beta-catenin stimulation in test [1] (at 10 µM) is 0.5% (inactive); in test [1] (stimulation, at 2 µM) it was 0.6%. Also, in test [2], the insulin secretion stimulation is 5.2% (inactive). The viability decrease in test [3] is -4.2% (inactive). Also, the tube area decrease in test [4] was -4.6% (inactive). In test [5], the GLP1 secretion stimulation was 3.3% (inactive). In addition, in test [6], the inhibition of viability was 1.5% (inactive). The figures for the viability decrease (inhibition) in test [7] and in test [8] were -3.7% (inactive) and 2% (inactive), respectively.
For `O=C1NC(c2ccccc2)(c2ccccc2)C(=O)N1COP(=O)(O)O`, the nuclear beta-catenin stimulation was 1.6% (inactive) in test [1] (at 10 µM) and 3.6% in test [1] (stimulation, at 2 µM). The insulin secretion stimulation in test [2] is -0.5% (inactive). Further, the viability decrease in test [3] is -27% (inactive). Also, the tube area decrease in test [4] was -13% (inactive). Further, the GLP1 secretion stimulation in test [5] was 5.2% (inactive). Further, the inhibition of viability in test [6] was -8.63% (inactive). For the same compound, the values for the viability decrease (inhibition) in test [7] and in test [8] were -3.4% (inactive) and -11% (inactive), respectively.
On to `CC(C(O)c1ccccc1)N(C)CCOC(c1ccccc1)c1ccccc1` (centres undefined), for which the nuclear beta-catenin stimulation is 4.3% (inactive) in test [1] (at 10 µM) and 2.3% in test [1] (stimulation, at 2 µM). In test [2], the insulin secretion stimulation was 2.45% (inactive). Besides, the viability decrease in test [3] was 77.3% (active). Besides, in test [4], the tube area decrease was 14.1% (inactive). The GLP1 secretion stimulation in test [5] was 7.4% (inactive). In test [6], the inhibition of viability was 86.9% (active). The viability decrease (inhibition) in test [7] is 133% (active); in test [8] it was 81.5% (active).
`Cc1cn([C@@H]2O[C@H](CO)[C@@H](O)[C@H]2F)c(=O)[nH]c1=O`: the nuclear beta-catenin stimulation is -2.3% (inactive) in test [1] (at 10 µM) and -0.8% in test [1] (stimulation, at 2 µM). Also, the insulin secretion stimulation in test [2] is 0.3% (inactive). For the same compound, the viability decrease in test [3] was 26.6% (inactive). Moreover, in test [4], the tube area decrease was -11.7% (inactive). Moreover, the GLP1 secretion stimulation in test [5] was -3% (inactive). Moreover, in test [6], the inhibition of viability is 4.6% (inactive). In addition, the values for the viability decrease (inhibition) in test [7] and in test [8] were 3.1% (inactive) and 6.8% (inactive), respectively.
`O=S(c1cc(Cl)cc(Cl)c1O)c1cc(Cl)cc(Cl)c1O`: the nuclear beta-catenin stimulation in test [1] (at 10 µM) was -0.5% (inactive); in test [1] (stimulation, at 2 µM), -1.3%. Moreover, in test [2], the insulin secretion stimulation is 4.7% (inactive). Besides, the viability decrease in test [3] is 110% (active). In addition, in test [4], the tube area decrease is 92.8% (active). The GLP1 secretion stimulation in test [5] was 27.8% (active). Besides, in test [6], the inhibition of viability is 112% (active). Further, the figures for the viability decrease (inhibition) in test [7] and in test [8] were 126% (active) and 101% (active), respectively.
`CCCCCCCCCCCCOCCOCCOCCOCCOCCOCCOCCOCCOCCO`: the nuclear beta-catenin stimulation in test [1] (at 10 µM) is 3.9% (inactive); in test [1] (stimulation, at 2 µM) it was 1.9%. Moreover, in test [2], the insulin secretion stimulation is 0.8% (inactive). Besides, the viability decrease in test [3] is 78.1% (active). Moreover, in test [4], the tube area decrease is 47.8% (active). In addition, the GLP1 secretion stimulation in test [5] was 33.5% (active). In addition, the inhibition of viability in test [6] was 96.8% (active). For the same compound, the values for the viability decrease (inhibition) in test [7] and in test [8] were 124% (active) and 104% (active), respectively.
On to `CCCCN(CCN(CCCC)C(=O)N1CCOCC1)C(=O)N1CCOCC1`, for which the nuclear beta-catenin stimulation is 1.4% (inactive) in test [1] (at 10 µM) and 1% in test [1] (stimulation, at 2 µM). The insulin secretion stimulation in test [2] is 1.1% (inactive). Besides, the viability decrease in test [3] was -64.8% (inactive). Also, the tube area decrease in test [4] is 17.8% (inactive). The GLP1 secretion stimulation in test [5] was 0.9% (inactive). Further, the inhibition of viability in test [6] was 25.7% (inactive). For the same compound, the viability decrease (inhibition) is 2.8% (inactive) in test [7] and 24.1% (inactive) in test [8].
Turning to `Cc1ccc(/C=N/n2c(-c3ccccc3)csc2=S)cc1`, the nuclear beta-catenin stimulation is 1.7% (inactive) in test [1] (at 10 µM) and -0.8% in test [1] (stimulation, at 2 µM). The insulin secretion stimulation in test [2] is 5% (inactive). Also, the viability decrease in test [3] is 50.3% (active). Also, the tube area decrease in test [4] is 18.4% (inactive). Moreover, the GLP1 secretion stimulation in test [5] is 0.3% (inactive). Moreover, in test [6], the inhibition of viability was 16.7% (inactive). The viability decrease (inhibition) in test [7] was 56% (active); in test [8], 37.1% (inactive).
For `CCc1nnc(NS(=O)(=O)c2ccc(N)cc2)s1`, the nuclear beta-catenin stimulation in test [1] (at 10 µM) is -0.1% (inactive); in test [1] (stimulation, at 2 µM) it was 2%. Besides, the insulin secretion stimulation in test [2] was -0.8% (inactive). In addition, in test [3], the viability decrease was 5.1% (inactive). The tube area decrease in test [4] was -5.1% (inactive). The GLP1 secretion stimulation in test [5] is -0.1% (inactive). Besides, the inhibition of viability in test [6] is -13.8% (inactive). In addition, the values for the viability decrease (inhibition) in test [7] and in test [8] were 4.4% (inactive) and -18.9% (inactive), respectively.
As to `O=C(CN1CCN(Cc2ccc3c(c2)OCO3)CC1)N1c2ccccc2Sc2ccccc21`, the nuclear beta-catenin stimulation in test [1] (at 10 µM) is 0.2% (inactive); in test [1] (stimulation, at 2 µM), 2.2%. Also, the insulin secretion stimulation in test [2] was 7.5% (inactive). Moreover, the viability decrease in test [3] was 63.5% (active). The tube area decrease in test [4] is 7.5% (inactive). Also, in test [5], the GLP1 secretion stimulation is 16.3% (inactive). In addition, the inhibition of viability in test [6] was 67.4% (active). For the same compound, the values for the viability decrease (inhibition) in test [7] and in test [8] were 126% (active) and 76.8% (active), respectively.
In the case of `CC(C)(C)C(=O)NCCCC(=O)O`, the nuclear beta-catenin stimulation in test [1] (at 10 µM) is -1.1% (inactive); in test [1] (stimulation, at 2 µM), 2.4%. The insulin secretion stimulation in test [2] was 2.7% (inactive). Besides, the viability decrease in test [3] was -7.9% (inactive). In addition, the tube area decrease in test [4] is 2% (inactive). Besides, the GLP1 secretion stimulation in test [5] is -3.9% (inactive). Moreover, in test [6], the inhibition of viability was -1.1% (inactive). The values for the viability decrease (inhibition) in test [7] and in test [8] were -0.2% (inactive) and -16.7% (inactive), respectively.
For `C=Cc1c(C)c2cc3nc(cc4[nH]c(cc5nc(cc1[nH]2)C(C)=C5CCC(=O)O)c(CCC(=O)OC)c4C)[C@@]1(C)C3=CC=C(C(=O)OC)[C@@H]1C(=O)OC`, the nuclear beta-catenin stimulation in test [1] (at 10 µM) was 16.7% (inactive); in test [1] (stimulation, at 2 µM), 0.4%. In test [2], the insulin secretion stimulation was 1.5% (inactive). Moreover, in test [3], the viability decrease was 97.7% (active). In addition, the tube area decrease in test [4] is -206% (inactive). The GLP1 secretion stimulation in test [5] was -1.9% (inactive). Moreover, the inhibition of viability in test [6] was 92.4% (active). Also, the values for the viability decrease (inhibition) in test [7] and in test [8] were 98.2% (active) and 99.9% (active), respectively.
In the case of `CN(C)c1cc(NC(=O)CNC(C)(C)C)c(O)c2c1C[C@@H]1C[C@H]3[C@H](N(C)C)C(=O)C(C(N)=O)=C(O)[C@@]3(O)C(=O)C1=C2O`, the nuclear beta-catenin stimulation in test [1] (at 10 µM) is -0.8% (inactive); in test [1] (stimulation, at 2 µM), -1.4%. For the same compound, in test [2], the insulin secretion stimulation is -0.5% (inactive). In test [3], the viability decrease was 70% (active). For the same compound, in test [4], the tube area decrease was -8.6% (inactive). The GLP1 secretion stimulation in test [5] was 3.4% (inactive). In test [6], the inhibition of viability was 59.6% (active). For the same compound, the viability decrease (inhibition) in test [7] was 72% (active); in test [8], 58.1% (active).
